Drawing on PMC7862700, “An all-to-all approach to the identification of sequence-specific readers for epigenetic DNA modifications on cytosine”, this text covers binding signal for 40 sequences.

One assay concerns the target T1, ERF (Homo sapiens, UniProt P50548 1-548).
T1 sequence: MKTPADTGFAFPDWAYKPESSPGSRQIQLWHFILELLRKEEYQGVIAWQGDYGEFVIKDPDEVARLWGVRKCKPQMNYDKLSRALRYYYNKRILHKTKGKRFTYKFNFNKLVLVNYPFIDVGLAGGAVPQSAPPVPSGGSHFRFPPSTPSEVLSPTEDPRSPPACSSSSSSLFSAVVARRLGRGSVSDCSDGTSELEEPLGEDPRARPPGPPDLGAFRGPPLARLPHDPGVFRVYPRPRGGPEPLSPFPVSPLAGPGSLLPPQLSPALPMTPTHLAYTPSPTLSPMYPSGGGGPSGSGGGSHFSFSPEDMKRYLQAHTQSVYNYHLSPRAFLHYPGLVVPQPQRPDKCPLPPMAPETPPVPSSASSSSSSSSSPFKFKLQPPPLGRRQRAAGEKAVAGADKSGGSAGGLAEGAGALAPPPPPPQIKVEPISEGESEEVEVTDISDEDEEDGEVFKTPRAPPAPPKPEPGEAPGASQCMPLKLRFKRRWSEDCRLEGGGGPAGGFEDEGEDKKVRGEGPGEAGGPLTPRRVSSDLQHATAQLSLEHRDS
As to the kind of experiment: DAPPL (digital affinity profiling via proximity ligation, sequencing); 10 mM Tris-HCl pH 7.5, 50 mM NaCl, 1 mM DTT, 4% glycerol, room temperature, 30 min; GST-TFs on glutathione beads, 16-mer random dsDNA library, 0.1% formaldehyde crosslink after washing; high values mean tight binding. The note with it: protein: recombinant; tags: N-terminal GST; dsDNA, one strand shown. The essentials: (§1)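 Each value of binding signal is a hexamer's read frequency for a factor divided by the same hexamer's frequency in the tag-only sample. Barcoded, bead-captured GST fusions of human transcription factors made in yeast were pooled with that sample and incubated with 200 nmole of a random double-stranded 16-mer DNA library in Tris/NaCl/DTT/glycerol buffer at room temperature for 30 min. Washing, 0.1% formaldehyde crosslinking, proximity ligation, PCR and Illumina NextSeq500 sequencing followed.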
As to AATATT, the binding signal was 1.22 fold enrichment (6-mer frequency, TF over GST control).

With AAACGG, the binding signal was 1.17 fold enrichment (6-mer frequency, TF over GST control).

On to GTCACA, for which the binding signal was 1.11 fold enrichment (6-mer frequency, TF over GST control).

On to GGAAAA, for which the binding signal is 1.12 fold enrichment (6-mer frequency, TF over GST control).

Regarding CCTAAC, the binding signal was 1.53 fold enrichment (6-mer frequency, TF over GST control).

In the case of GATATC, the binding signal was 1.56 fold enrichment (6-mer frequency, TF over GST control).

With CTGCCG, the binding signal was 1.27 fold enrichment (6-mer frequency, TF over GST control).

On to ACCGCT, for which the binding signal is 1.21 fold enrichment (6-mer frequency, TF over GST control).

For GATGTC, the binding signal is 1.29 fold enrichment (6-mer frequency, TF over GST control).

In the case of ATGGAA, the binding signal was 1.23 fold enrichment (6-mer frequency, TF over GST control).

Regarding CTGGCA, the binding signal is 1.28 fold enrichment (6-mer frequency, TF over GST control).

Turning to CACCCC, the binding signal was 1.36 fold enrichment (6-mer frequency, TF over GST control).

On to CGACCC, for which the binding signal is 1.36 fold enrichment (6-mer frequency, TF over GST control).

As to TGCACC, the binding signal is 1.21 fold enrichment (6-mer frequency, TF over GST control).

On to ATATGG, for which the binding signal was 1.16 fold enrichment (6-mer frequency, TF over GST control).

CCCCGA: the binding signal is 1.15 fold enrichment (6-mer frequency, TF over GST control).

Consider ATAGCA, for which the binding signal is 1.24 fold enrichment (6-mer frequency, TF over GST control).

In the case of GCACAA, the binding signal is 1.16 fold enrichment (6-mer frequency, TF over GST control).

On to CCATCC, for which the binding signal was 1.12 fold enrichment (6-mer frequency, TF over GST control).

Regarding CCTGCG, the binding signal was 1.22 fold enrichment (6-mer frequency, TF over GST control).

Take ATGCAC: the binding signal was 1.25 fold enrichment (6-mer frequency, TF over GST control).

Take CGTTAC: the binding signal was 1.16 fold enrichment (6-mer frequency, TF over GST control).

With CGATAT, the binding signal was 1.1 fold enrichment (6-mer frequency, TF over GST control).

As for ACCTCG, the binding signal was 1.2 fold enrichment (6-mer frequency, TF over GST control).

For the sequence CCTCAA, the binding signal was 1.32 fold enrichment (6-mer frequency, TF over GST control).

In the case of CTATAA, the binding signal is 1.29 fold enrichment (6-mer frequency, TF over GST control).

Consider AACTTC, for which the binding signal is 2.22 fold enrichment (6-mer frequency, TF over GST control).

On to TAGTGT, for which the binding signal was 1.02 fold enrichment (6-mer frequency, TF over GST control).

Take AAAAAC: the binding signal was 1.22 fold enrichment (6-mer frequency, TF over GST control).

As to CTGATG, the binding signal is 1.48 fold enrichment (6-mer frequency, TF over GST control).

With GGAAAT, the binding signal is 2.42 fold enrichment (6-mer frequency, TF over GST control).

As for TCCGTT, the binding signal is 1.53 fold enrichment (6-mer frequency, TF over GST control).

TTTACC: the binding signal is 1.21 fold enrichment (6-mer frequency, TF over GST control).

For TACAAC, the binding signal was 1.1 fold enrichment (6-mer frequency, TF over GST control).

For the sequence CTAACG, the binding signal was 1.23 fold enrichment (6-mer frequency, TF over GST control).

As for AGCGAC, the binding signal was 1.32 fold enrichment (6-mer frequency, TF over GST control).

For AAACTG, the binding signal is 1.03 fold enrichment (6-mer frequency, TF over GST control).

As to TCCGTC, the binding signal was 1.16 fold enrichment (6-mer frequency, TF over GST control).

Regarding ATGGGC, the binding signal was 1.17 fold enrichment (6-mer frequency, TF over GST control).

For the sequence TGTTTA, the binding signal is 1.22 fold enrichment (6-mer frequency, TF over GST control).

The target in a further assay is T2, ETV3L (Homo sapiens, UniProt Q6ZN32 1-361).
T2 sequence: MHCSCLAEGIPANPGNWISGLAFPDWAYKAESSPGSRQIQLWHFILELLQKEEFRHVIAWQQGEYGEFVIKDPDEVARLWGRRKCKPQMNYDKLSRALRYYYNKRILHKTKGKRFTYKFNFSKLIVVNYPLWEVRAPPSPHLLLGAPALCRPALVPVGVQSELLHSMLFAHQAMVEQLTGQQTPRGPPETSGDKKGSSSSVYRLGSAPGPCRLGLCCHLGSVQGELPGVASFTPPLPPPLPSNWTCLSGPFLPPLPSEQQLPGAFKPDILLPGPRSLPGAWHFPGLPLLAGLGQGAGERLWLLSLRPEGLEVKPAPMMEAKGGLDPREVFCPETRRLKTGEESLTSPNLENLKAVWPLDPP
The assay is described as above. The note with it: protein: recombinant; tags: N-terminal GST; dsDNA, one strand shown. The essentials:
as §1
On to AATATT, for which the binding signal is 1.36 fold enrichment (6-mer frequency, TF over GST control).

As to AAACGG, the binding signal was 1.23 fold enrichment (6-mer frequency, TF over GST control).

Turning to GTCACA, the binding signal is 1.08 fold enrichment (6-mer frequency, TF over GST control).

On to GGAAAA, for which the binding signal is 1.31 fold enrichment (6-mer frequency, TF over GST control).

Take CCTAAC: the binding signal was 1.45 fold enrichment (6-mer frequency, TF over GST control).

In the case of GATATC, the binding signal is 1.46 fold enrichment (6-mer frequency, TF over GST control).

As for CTGCCG, the binding signal was 1.23 fold enrichment (6-mer frequency, TF over GST control).

Turning to ACCGCT, the binding signal was 1.12 fold enrichment (6-mer frequency, TF over GST control).

GATGTC: the binding signal was 1.31 fold enrichment (6-mer frequency, TF over GST control).

On to ATGGAA, for which the binding signal was 1.18 fold enrichment (6-mer frequency, TF over GST control).

On to CTGGCA, for which the binding signal is 1.27 fold enrichment (6-mer frequency, TF over GST control).

For the sequence CACCCC, the binding signal is 1.34 fold enrichment (6-mer frequency, TF over GST control).

For CGACCC, the binding signal was 1.28 fold enrichment (6-mer frequency, TF over GST control).

Consider TGCACC, for which the binding signal is 1.21 fold enrichment (6-mer frequency, TF over GST control).

Consider ATATGG, for which the binding signal was 1.3 fold enrichment (6-mer frequency, TF over GST control).

In the case of CCCCGA, the binding signal was 1.23 fold enrichment (6-mer frequency, TF over GST control).

Turning to ATAGCA, the binding signal was 1.19 fold enrichment (6-mer frequency, TF over GST control).

For the sequence GCACAA, the binding signal was 1.08 fold enrichment (6-mer frequency, TF over GST control).

With CCATCC, the binding signal is 1.31 fold enrichment (6-mer frequency, TF over GST control).

With CCTGCG, the binding signal was 1.49 fold enrichment (6-mer frequency, TF over GST control).

With ATGCAC, the binding signal is 1.28 fold enrichment (6-mer frequency, TF over GST control).

As to CGTTAC, the binding signal is 1.18 fold enrichment (6-mer frequency, TF over GST control).

Take CGATAT: the binding signal is 1.14 fold enrichment (6-mer frequency, TF over GST control).

As to ACCTCG, the binding signal is 1.22 fold enrichment (6-mer frequency, TF over GST control).

With CCTCAA, the binding signal is 1.58 fold enrichment (6-mer frequency, TF over GST control).

Take CTATAA: the binding signal is 1.14 fold enrichment (6-mer frequency, TF over GST control).

Take AACTTC: the binding signal was 2.51 fold enrichment (6-mer frequency, TF over GST control).

With TAGTGT, the binding signal is 1.04 fold enrichment (6-mer frequency, TF over GST control).

Take AAAAAC: the binding signal is 1.25 fold enrichment (6-mer frequency, TF over GST control).

As to CTGATG, the binding signal was 1.53 fold enrichment (6-mer frequency, TF over GST control).

GGAAAT: the binding signal was 2.66 fold enrichment (6-mer frequency, TF over GST control).

For the sequence TCCGTT, the binding signal is 1.46 fold enrichment (6-mer frequency, TF over GST control).

Regarding TTTACC, the binding signal is 1.1 fold enrichment (6-mer frequency, TF over GST control).

TACAAC: the binding signal is 1.11 fold enrichment (6-mer frequency, TF over GST control).

For the sequence CTAACG, the binding signal is 1.25 fold enrichment (6-mer frequency, TF over GST control).

Consider AGCGAC, for which the binding signal was 1.13 fold enrichment (6-mer frequency, TF over GST control).

As to AAACTG, the binding signal is 1.08 fold enrichment (6-mer frequency, TF over GST control).

As for TCCGTC, the binding signal is 1.46 fold enrichment (6-mer frequency, TF over GST control).

As to ATGGGC, the binding signal was 1.3 fold enrichment (6-mer frequency, TF over GST control).

For TGTTTA, the binding signal was 1.2 fold enrichment (6-mer frequency, TF over GST control).

In a further assay the target is T3, ETS2 (Homo sapiens, UniProt P15036 1-469).
T3 sequence: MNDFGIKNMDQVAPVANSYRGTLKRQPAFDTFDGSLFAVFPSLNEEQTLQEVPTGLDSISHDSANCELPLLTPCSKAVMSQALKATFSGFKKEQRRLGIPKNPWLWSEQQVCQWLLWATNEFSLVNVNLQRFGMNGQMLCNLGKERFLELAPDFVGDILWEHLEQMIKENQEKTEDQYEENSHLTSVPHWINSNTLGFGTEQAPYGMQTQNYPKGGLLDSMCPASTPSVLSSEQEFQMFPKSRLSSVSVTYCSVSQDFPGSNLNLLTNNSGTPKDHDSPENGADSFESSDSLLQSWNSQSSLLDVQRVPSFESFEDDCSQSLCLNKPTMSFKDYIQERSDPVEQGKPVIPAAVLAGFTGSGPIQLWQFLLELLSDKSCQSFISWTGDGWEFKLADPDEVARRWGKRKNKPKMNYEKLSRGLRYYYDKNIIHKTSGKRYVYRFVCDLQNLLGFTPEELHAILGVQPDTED
The description is as above. Particulars: protein: recombinant; tags: N-terminal GST; dsDNA, one strand shown. The gist of the method: as §1
For AATATT, the binding signal is 1.34 fold enrichment (6-mer frequency, TF over GST control).

As to AAACGG, the binding signal is 1.26 fold enrichment (6-mer frequency, TF over GST control).

GTCACA: the binding signal is 1.14 fold enrichment (6-mer frequency, TF over GST control).

Regarding GGAAAA, the binding signal is 1.27 fold enrichment (6-mer frequency, TF over GST control).

CCTAAC: the binding signal is 1.38 fold enrichment (6-mer frequency, TF over GST control).

Consider GATATC, for which the binding signal was 1.49 fold enrichment (6-mer frequency, TF over GST control).

For CTGCCG, the binding signal is 1.32 fold enrichment (6-mer frequency, TF over GST control).

Consider ACCGCT, for which the binding signal was 1.1 fold enrichment (6-mer frequency, TF over GST control).

Take GATGTC: the binding signal is 1.33 fold enrichment (6-mer frequency, TF over GST control).

On to ATGGAA, for which the binding signal is 1.23 fold enrichment (6-mer frequency, TF over GST control).

For CTGGCA, the binding signal is 1.25 fold enrichment (6-mer frequency, TF over GST control).

CACCCC: the binding signal was 1.22 fold enrichment (6-mer frequency, TF over GST control).

On to CGACCC, for which the binding signal was 1.29 fold enrichment (6-mer frequency, TF over GST control).

Take TGCACC: the binding signal is 1.08 fold enrichment (6-mer frequency, TF over GST control).

On to ATATGG, for which the binding signal was 1.32 fold enrichment (6-mer frequency, TF over GST control).

For CCCCGA, the binding signal was 1.07 fold enrichment (6-mer frequency, TF over GST control).

For ATAGCA, the binding signal was 1.22 fold enrichment (6-mer frequency, TF over GST control).

For GCACAA, the binding signal was 1.12 fold enrichment (6-mer frequency, TF over GST control).

For the sequence CCATCC, the binding signal was 1.23 fold enrichment (6-mer frequency, TF over GST control).

For the sequence CCTGCG, the binding signal was 1.27 fold enrichment (6-mer frequency, TF over GST control).
